Assay [1] can be described thus: qHTS Assay for Lipid Storage Modulators (AID 1519; calls by dose curve; on activity change, negative = inhibition: on the % scale 0 is the no-effect control and ±100 the full control effect). The settings on record: Drosophila S3 cells, BODIPY lipid droplet/cell ratio, laser cytometry, cells loaded with oleic acid. In outline:
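Cells seeded at 5,000 per well were treated with compounds over a concentration series and loaded with oleic acid (400 uM, as added). Lipid droplet fluorescence (488 nm excitation, 500-530 nm channel) was read by laser-scanning cytometry and normalized to 20 uM Triacsin C.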

Assay [2] addresses DNA repair nuclease/redox regulator APEX1 (Homo sapiens) (UniProt P27695). In words: qHTS Validation Assay for Inhibitors of the Human Apurinic/apyrimidinic Endonuclease 1 (APE1) (AID 1705;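 further: TAMRA fluorescence gain over two minutes as APE1 cuts a quenched THF abasic duplex; on the % scale 0 is the no-effect control and ±100 the full control effect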). The note with it: purified APE1 endonuclease activity, fluorescence, titration; series mostly up to 57.1 µM. In outline:
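Endonuclease activity of human APE1 is followed as dequenching when the enzyme incises a tetrahydrofuran abasic site in a short duplex labelled 5'-TAMRA/3'-BHQ-2 (50 nM final), after 15 min enzyme–compound preincubation at room temperature.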

Assay [3] is described as follows: Counterscreen for APE1 Inhibitors: Fluorescent Dye Displacement Validation Assay (AID 1707).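 Further: plate controls were ThO with dsDNA and no compound for no effect and ThO without dsDNA for full effect.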 The settings on record: fluorescent dye displacement from DNA; series mostly up to 57.1 µM. Put shortly: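 Counterscreen flags promiscuous DNA binders: compounds displacing ThO from duplex DNA (abasic THF site, 50 nM) reduce 540 nm emission (480 nm excitation). ThO 250 nM final; Tris-HCl pH 7.5 with NaCl, MgCl2 and Tween-20.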

Assay [4] deals with Endonuclease 4 (Escherichia coli (strain K12)) (UniProt P0A6C1). In words: Counterscreen for APE1 Inhibitors: qHTS Validation Assay for Inhibitors of Endonuclease IV (AID 1708). Further: on the % scale 0 is the no-effect control and ±100 the full control effect. The note with it: E. coli endonuclease IV, DNA cleavage fluorescence; series mostly up to 57.1 µM. Put shortly: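 Incision of a double-stranded 50 nM TAMRA/BHQ-2 abasic substrate was followed kinetically (525/598 nm, reads every 60 s) after 15 min enzyme–compound preincubation with 2 nM EndoIV in pH 7.5 Tris buffer with MgCl2, DTT and Tween-20; concentration-response format.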

A short description of assay [5]: qHTS for differential inhibitors of proliferation of Plasmodium falciparum line 7G8 (AID 1815).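 Further: parasite growth measured after three days of incubation.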 Further: potency means the concentration at half of the fitted maximal effect.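 On activity change, negative = inhibition: plate controls were vehicle wells for no effect and reference inhibitor wells for full effect.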 The settings on record: Plasmodium falciparum 7G8 proliferation inhibition; series mostly up to 28.7 µM.
The nature of assay [6]: qHTS for differential inhibitors of proliferation of Plasmodium falciparum line GB4 (AID 1816).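 Further: parasite growth measured after 72 h incubation.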 Further: potency means the concentration at half of the fitted maximal effect.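 On activity change, negative = inhibition: 0% = vehicle DMSO and -100% = reference inhibitor.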 The note with it: Potency: Plasmodium falciparum GB4 proliferation inhibition; series mostly up to 28.7 µM.
Assay [7] is described as follows: qHTS for differential inhibitors of proliferation of Plasmodium falciparum line 3D7 (AID 1876). Further: potency means the concentration at half of the fitted maximal effect. The note with it: P. falciparum 3D7 proliferation inhibition; series mostly up to 28.7 µM.
The nature of assay [8]: qHTS for differential inhibitors of proliferation of Plasmodium falciparum line D10 (AID 1877).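 Further: parasites grown with compound for 72 h before DNA staining.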 Further: potency means the concentration at half of the fitted maximal effect.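 On activity change, negative = inhibition: plate controls were vehicle wells for no effect and reference inhibitor wells for full effect.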 The note with it: series mostly up to 28.7 µM.
A short description of assay [9]: qHTS for differential inhibitors of proliferation of Plasmodium falciparum line W2 (AID 1883).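 Further: parasites grown with compound for 72 h before lysis and staining.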 Further: potency means the concentration at half of the fitted maximal effect.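 On activity change, negative = inhibition: 0% = vehicle wells and -100% = control inhibitor wells.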 The note with it: Potency: Plasmodium falciparum W2 proliferation inhibition; series mostly up to 28.7 µM.
The nature of assay [10]: qHTS for differential inhibitors of proliferation of Plasmodium falciparum line Dd2 (AID 1882). Further: nearly all actives have a fitted effect of over 65% in size. Further: potency means the concentration at half of the fitted maximal effect.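 On activity change, negative = inhibition: plate controls were DMSO vehicle for no effect and 0.29 µM artemisinin for full effect.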 The note with it: Potency: Plasmodium falciparum Dd2 proliferation inhibition; series mostly up to 28.7 µM. In outline:
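SYBR Green DNA fluorescence (ex 485, em 535 nm) after overnight lysis quantifies parasite growth; compound exposure lasted 72 h at 37 C on infected red cells at 2.5% hematocrit, 0.3% parasitemia (final). Artemisinin 0.29 uM and vehicle wells define normalization.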

The mark [11] stands for this setting: measured here: cell count channel max response.
The mark [12] stands for this setting: measured here: lipid channel max response.

Structures are written as SMILES. Where “and” joins values, the source holds several entries; their conditions need not be identical. Equal values may be shown once. Records with an inconclusive call do not appear. Calls of active or inactive are those of the source. Unless noted, the call rests on the fitted dose curve; in most records, active means well fitted curve in the direction sought with a large enough effect; inconclusive means small, poorly fitted or top-dose-only effect, or another doubt; inactive means no such curve, though single readings can be large; an effect the other way counts as inactive or inconclusive.

DNA repair nuclease/redox regulator APEX1 (Homo sapiens), sequence (P27695 whole entry, looked up): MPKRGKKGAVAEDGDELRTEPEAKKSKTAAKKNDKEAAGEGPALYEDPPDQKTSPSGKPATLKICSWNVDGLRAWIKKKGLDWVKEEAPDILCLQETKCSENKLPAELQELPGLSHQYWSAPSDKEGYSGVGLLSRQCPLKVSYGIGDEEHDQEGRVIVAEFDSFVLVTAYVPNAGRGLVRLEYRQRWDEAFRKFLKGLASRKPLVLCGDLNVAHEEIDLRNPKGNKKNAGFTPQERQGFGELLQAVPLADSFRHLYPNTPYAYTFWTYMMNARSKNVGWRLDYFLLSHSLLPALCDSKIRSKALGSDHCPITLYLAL

As for `CCCC(C)C1(CC)C(=O)NC(=O)NC1=O` (centres undefined), in [1] (at 57.5 µM (top of the series)), the activity change, negative = inhibition was 5.49% (inactive). The results for the max response in [1] (setting [11]) and in assay [1] (setting [12]) were -11.5% and -3.32%, respectively.

Consider `NC(Cc1ccc(N(CCCl)CCCl)cc1)C(=O)O` (centres undefined), for which the activity change, negative = inhibition in [1] (at 57.5 µM (top of the series)) is 5.85% (inactive). Moreover, the max response in assay [1] (setting [11]) was determined as 17.5%; in [1] (setting [12]), 28.4%. For the same compound, the Potency entry in [2], in assay [3] and in [4] was “inactive” each time. Besides, the Potency is 10 µM (active) in [5]; 11.2 µM (active) in [6]; 10 µM (active) in [7]; 12.6 µM (active) in [8]; 10 µM (active) in [9].

For the compound `COc1ccc(OC)c(C(O)C(C)N)c1` (centres undefined), in [1] (at 57.5 µM (top of the series)), the activity change, negative = inhibition was 12.3% (inactive) and -2.22% (inactive). Moreover, the max response is 8.8% and 28.9% in [1] (setting [11]); 25.1% and 26.8% in assay [1] (setting [12]). Also, the Potency entry in [2], in [3], in [4], in assay [5], in assay [6] and in [7] was “inactive” in each case. The Potency result in [8] and in [10] was “inactive” in each case.

Regarding `O=S(=O)(O)c1cc(O)ccc1O`, the activity change, negative = inhibition in assay [1] (at 25.7 µM (top of the series)) is 1.28% (inactive). The max response is 11.8% in assay [1] (setting [11]) and 12.6% in [1] (setting [12]).

Consider `C=CCN1C[C@@H](C)N([C@H](c2ccc(C(=O)N(CC)CC)cc2)c2cccc(OC)c2)C[C@@H]1C`, for which the activity change, negative = inhibition in [1] (at 57.5 µM (top of the series)) was 2.23% (inactive). For the same compound, the results for the max response in assay [1] (setting [11]) and in [1] (setting [12]) were -2.68% and 0%, respectively. Further, the Potency entry in [2], in assay [3] and in [4] was “inactive” throughout. Further, the Potency in assay [5] is 2.82 µM (active); in assay [6] it was 3.98 µM (active); in assay [7], 3.16 µM (active); in [8], 7.08 µM (active); in assay [10], 8.91 µM (active); in assay [9], 3.16 µM (active).

With `CCCN(CCC)C1CCc2cccc(O)c2C1` (centres undefined), in [1] (at 57.5 µM (top of the series)), the activity change, negative = inhibition is -0.917% (inactive). Besides, the max response in assay [1] (setting [11]) is -31.4%; in assay [1] (setting [12]), -33.3%. Further, the Potency entry in assay [2], in [3], in assay [4], in [5], in [6] and in assay [7] was “inactive” throughout. Also, the Potency entry in assay [8], in assay [10] and in assay [9] was “inactive” throughout.

In the case of `CCC(=O)O[C@@](Cc1ccccc1)(c1ccccc1)[C@@H](C)CN(C)C`, the activity change, negative = inhibition in assay [1] (at 25.7 µM (top of the series)) was -2.5% (inactive). In addition, the max response in assay [1] (setting [11]) was -5.05%; in [1] (setting [12]) it was -7.97%.

For the compound `ClC1C(Cl)C(Cl)C(Cl)C(Cl)C1Cl` (centres undefined), the activity change, negative = inhibition in assay [1] (at 57.5 µM (top of the series)) is 9.37% (inactive). In addition, the results for the max response in assay [1] (setting [11]) and in assay [1] (setting [12]) were 11.2% and 20.6%, respectively.

Regarding `Clc1ccc(Cl)cc1`, the activity change, negative = inhibition in assay [1] (at 57.5 µM (top of the series)) is 0.214% (inactive). Moreover, the max response in [1] (setting [11]) stood at 8.86%; in assay [1] (setting [12]), 11.5%.

As to `CN1[C@@H]2CC[C@H]1CC(OC1c3ccccc3CCc3ccccc31)C2` (some centres undefined), the activity change, negative = inhibition in assay [1] (at 25.7 µM (top of the series)) was -3.36% (inactive). Further, the max response is -5.63% in [1] (setting [11]) and -11.3% in [1] (setting [12]).

As to `C=CCN1CC[C@]23c4c5ccc(O)c4O[C@H]2/C(=N/NC(=O)c2ccccc2)CC[C@@]3(O)[C@H]1C5`, the activity change, negative = inhibition in assay [1] (at 57.5 µM (top of the series)) is -1.45% (inactive). Further, the max response was -18.8% in assay [1] (setting [11]) and -20.5% in [1] (setting [12]). The Potency result in assay [2], in [3] and in assay [4] was “inactive” in each case. Also, the Potency was 10 µM (active) in [5]; 8.91 µM (active) in assay [6]; 10 µM (active) in [7]; 3.16 µM (active) in assay [8]; 3.16 µM (active) in [9].

On to `CC(N)Cc1ccc(O)cc1` (centres undefined), for which the activity change, negative = inhibition in assay [1] (at 57.5 µM (top of the series)) is 1.02% (inactive). Also, the max response in assay [1] (setting [11]) was 11.5%; in [1] (setting [12]), 13.9%.

`CCC1(C)CC(=O)NC(=O)C1`: the activity change, negative = inhibition in assay [1] (at 25.7 µM (top of the series)) was -1.02% (inactive). The max response in assay [1] (setting [11]) is -7.91%; in assay [1] (setting [12]), -9.15%.

Regarding `C=CCC1(C(C)CCC)C(=O)N=C(S)NC1=O` (centres undefined), the activity change, negative = inhibition in assay [1] (at 57.5 µM (top of the series)) is 5.57% (inactive). Also, the figures for the max response in [1] (setting [11]) and in assay [1] (setting [12]) were 14.6% and 20.4%, respectively.

Turning to `O=C1CCO1`, the activity change, negative = inhibition in assay [1] (at 57.5 µM (top of the series)) is 5.6% (inactive). Further, the max response is 8.02% in assay [1] (setting [11]) and 16.6% in assay [1] (setting [12]).

As to `CN1CC[C@@]2(C)c3cc(O)ccc3N(C)C12` (some centres undefined), in [1] (at 57.5 µM (top of the series)), the activity change, negative = inhibition is 0.587% (inactive). Further, the values for the max response in assay [1] (setting [11]) and in assay [1] (setting [12]) were -12.4% and -11.4%, respectively. Also, the Potency entry in assay [2], in [3] and in assay [4] was “inactive” in each case. In addition, the Potency was 12.6 µM (active) in assay [5]; 11.2 µM (active) in [6]; 11.2 µM (active) in assay [7]; 14.1 µM (active) in assay [8]; 12.6 µM (active) in assay [10]; 12.6 µM (active) in assay [9].

The values are drawn from PubChem BioAssay (NCATS).
